Test results published in the supplement of paper PMC10127200.
Structures can show the parent of a compound that is named as a salt.

Assays:
Assay in all cases: Euclidean distance of Cell Painting phenotypic profile (signed KS, 77 features) to DMSO centroid (dimensionless distance); 5 or 10 uM (library dependent); higher = stronger phenotypic change vs DMSO (phenoactivity)
Settings in all cases: 48 h
786-O = tested on: 786-O
Summary of the method: (§1)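 Five cancer lines, together with a healthy fibroblast line, received library compounds for 48 h at a library-dependent 10 or 5 uM and 0.1% DMSO final. Harmony then derived 77 features from confocal 20X images (9 fields/well) of the stained cells, scoring each as a signed Kolmogorov-Smirnov statistic against same-plate vehicle wells. After plate-position correction, correlation weighting and replicate averaging at the top dose, phenoactivity was taken as each profile's Euclidean distance to the median vehicle profile.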

A549 = tested on: A549
Summary of the method: as §1

DU145 = tested on: DU145
Summary of the method: as §1

FB = tested on: FB
Summary of the method: as §1

HEPG2 = tested on: HEPG2
Summary of the method: as §1

OVCAR4 = tested on: OVCAR4
Summary of the method: as §1

Row | SMILES | Euclidean distance (786-O) | Euclidean distance (A549) | Euclidean distance (DU145) | Euclidean distance (FB) | Euclidean distance (HEPG2) | Euclidean distance (OVCAR4)
1 | CN(C)CCCN1c2ccccc2Sc2ccc(Cl)cc21 [Chlorpromazine] | 1.47 | 1.98 | 1.56 | 2.21 | 2.01 | 1.04
2 | N[C@@H](CSCCCO)C(=O)O [Fudosteine] | 1.5 | 1.77 | 0.71 | 1.34 | 0.516 | 1.3
3 | CCCCCOc1ccc(-c2ccc(-c3ccc(C(=O)N[C@H]4C[C@@H](O)[C@@H](O)NC(=O)[C@@H]5[C@@H](O)[C@@H](C)CN5C(=O)[C@H]([C@@H](C)O)NC(=O)[C@H]([C@H](O)[C@@H](O)c5ccc(O)cc5)NC(=O)[C@@H]5C[C@@H](O)CN5C(=O)[C@H]([C@@H](C)O)NC4=O)cc3)cc2)cc1 | 0.818 | 0.702 | 1.21 | 0.749 | 1.21 | 1.01
4 | COc1cc2c(cc1OC)-c1cc3ccc(OC)c(OC)c3c[n+]1CC2 [Palmatine] | 0.525 | 0.996 | 0.565 | 0.73 | 1.18 | 0.631
5 | CCCCCCCCCC(=O)CC(O)S(=O)(=O)O (stereo unspecified) [Sodium Houttuyfonate] | 1.45 | 0.727 | 1.5 | 0.985 | 1.06 | 1.66
6 | CO[C@H]1C[C@@H]2CC[C@@H](C)[C@@](O)(O2)C(=O)C(=O)N2CCCC[C@H]2C(=O)O[C@H]([C@H](C)C[C@@H]2CC[C@H](n3cnnn3)[C@H](OC)C2)CC(=O)[C@H](C)/C=C(\C)[C@@H](O)[C@@H](OC)C(=O)[C@H](C)C[C@H](C)/C=C/C=C/C=C/1C [Zotarolimus(ABT-578)] | 2.27 | 1.83 | 1.38 | 2.7 | 1.45 | 2.09
7 | COc1cc2/c(=N/c3ccc(Br)cc3F)nc[nH]c2cc1OCC1CCN(C)CC1 [Vandetanib (ZD6474)] | 1.3 | 2.59 | 2.38 | 2.66 | 1.7 | 2.94
8 | N[C@@H](CC(=O)O)C(=O)O [L-aspartic Acid] | 1.2 | 1.3 | 0.701 | 0.809 | 0.455 | 1.44
9 | NS(=O)(=O)c1cc(C(=O)O)c(NCc2ccco2)cc1Cl [Furosemide] | 1.62 | 0.823 | 1.83 | 1.25 | 0.788 | 0.747
10 | COC(=O)Nc1nc2cc(C(=O)c3cccs3)ccc2[nH]1 [Nocodazole] | 2.96 | 2.51 | 3.43 | 2.56 | 2.58 | 3.08
11 | COc1c(C)cnc(Cn2cnc3c(Cl)nc(N)nc32)c1C | 3.02 | 3.08 | 3.08 | 3.34 | 4.24 | 3.08
12 | c1ccc(CN(CC2=NCCN2)c2ccccc2)cc1 [Antazoline HCl] | 1.19 | 0.647 | 0.893 | 1.02 | 0.685 | 1.02
13 | O=C(Nc1ccc(Cl)cc1)Nc1ccc(Cl)c(Cl)c1 [Triclocarban] | 2.18 | 3.14 | 1.62 | 1.74 | 3.53 | 2.98
14 | C=C(CC)C(=O)c1ccc(OCC(=O)O)c(Cl)c1Cl [Ethacrynic Acid] | 1.19 | 1.01 | 1.03 | 1.17 | 1.05 | 1.14
15 | CC(C)(C)C(=O)OCOC(=O)[C@@H]1N2C(=O)[C@@H](/N=C/N3CCCCCC3)[C@H]2SC1(C)C [Pivmecillinam hydrochloride] | 1.23 | 1.69 | 0.728 | 0.994 | 0.59 | 1.14
16 | Nc1cc(Cl)c(N=C2NCCN2)c(Cl)c1 [Apraclonidine HCl] | 0.986 | 1.57 | 0.828 | 1.25 | 0.638 | 2
17 | Nc1ccc(S(=O)(=O)c2ccc(N)cc2)cc1 [Dapson] | 1.45 | 2.62 | 2.45 | 1.64 | 0.497 | 1.8
18 | NCCc1c[nH]cn1 [Histamine Phosphate] | 1.2 | 0.956 | 1.77 | 1.25 | 1.23 | 1.04
19 | C[C@]12CC[C@@H]3c4ccc(O)cc4CC[C@H]3[C@@H]1CCC2=O [Estrone] | 0.82 | 0.907 | 0.761 | 1.21 | 0.472 | 0.764
20 | CC(C)Oc1ccc(-c2nc(-c3cccc4c3CC[C@@H]4NCCO)no2)cc1C#N [Ozanimod (RPC1063)] | 1.97 | 1.08 | 0.79 | 1.6 | 1.46 | 1.68
21 | COc1ccccc1OCC(O)COC(N)=O (stereo unspecified) [Methocarbamol] | 1.4 | 0.507 | 1.06 | 0.751 | 1.83 | 0.907
22 | CCC[C@@H]1C[C@@H](C(=O)N[C@@H]([C@H]2O[C@H](SC)[C@H](O)[C@@H](O)[C@H]2O)[C@H](C)Cl)N(C)C1 [Clindamycin HCl] | 1.06 | 0.576 | 0.99 | 0.761 | 0.82 | 0.755
23 | CCn1cc(C(=O)O)c(=O)c2cc(F)c(N3CCNCC3)nc21 [Enoxacin Sesquihydrate] | 1.35 | 1.38 | 0.79 | 0.738 | 0.516 | 1.19

Row | SMILES | Euclidean distance (786-O) | Euclidean distance (A549) | Euclidean distance (DU145) | Euclidean distance (FB) | Euclidean distance (HEPG2) | Euclidean distance (OVCAR4)
24 | N=C(N)N/N=C/c1c(Cl)cccc1Cl [Guanabenz Acetate] | 1.25 | 1.29 | 1.12 | 0.609 | 0.842 | 1.77
25 | CNC1(C)C2CCC(C2)C1(C)C (stereo unspecified) [Mecamylamine Hydrochloride] | 1.04 | 0.418 | 0.617 | 1.01 | 0.384 | 1.18
26 | Cc1cc2c(cc1S(N)(=O)=O)S(=O)(=O)CCC2 [Meticrane] | 0.951 | 0.864 | 2.26 | 0.946 | 1.17 | 0.99
27 | Cn1cc(C2=C(c3cccc(N)c3)C(=O)NC2=O)c2ccccc21 | 3.84 | 2.48 | 2.97 | 1.8 | 1.6 | 3.79
28 | Cc1nc(N)sc1-c1ccnc(Nc2ccc(N3CCOCC3)cc2)n1 | 2.86 | 3.52 | 1.18 | 1.92 | 2.08 | 2.59
29 | CN(CCOc1ccc(CC2SC(=O)NC2=O)cc1)c1ccccn1 (stereo unspecified) [Rosiglitazone] | 1.31 | 0.979 | 0.878 | 1.79 | 0.962 | 1.14
30 | CC1=NN(c2ccc(C)c(C)c2)C(=O)/C1=N\Nc1cccc(-c2cccc(C(=O)O)c2)c1O [Eltrombopag Olamine] | 1.58 | 1.04 | 1.13 | 2.4 | 1.69 | 1.49
31 | O=S(=O)(O)CCSSCCS(=O)(=O)O [Dimesna] | 0.983 | 1.01 | 1.18 | 1.16 | 0.803 | 1.13
32 | CC(C)(C#N)c1ccc(N2C(=O)OCc3cnc4ccc(-c5cnc6ccccc6c5)cc4c32)cc1 | 3.92 | 2.98 | 0.959 | 0.992 | 0.996 | 4.19
33 | CCN1CCN(c2cc3c(cc2F)c(=O)c(C(=O)O)cn3C2CC2)CC1 [Enrofloxacin] | 0.875 | 1.1 | 0.711 | 0.933 | 0.992 | 1.67
34 | O=C(O)CCCN1CCC(O[C@@H](c2ccc(Cl)cc2)c2ccccn2)CC1 [Bepotastine] | 0.883 | 0.582 | 0.573 | 0.639 | 0.595 | 0.955
35 | CC[C@H](Nc1ncnc2[nH]cnc12)c1oc2ccccc2c(=O)c1-c1cccc(F)c1 [Tenalisib (RP6530)] | 0.975 | 0.66 | 0.791 | 1.47 | 0.466 | 0.678
36 | O=c1ccc2cc(O)c(O)cc2o1 [Esculetin] | 1.31 | 0.797 | 1.69 | 0.959 | 1.2 | 0.988
37 | CC[C@@H]1C(=O)OC[C@@H]1Cc1cncn1C [Pilocarpine HCl] | 1.14 | 0.624 | 0.725 | 0.78 | 0.698 | 1.49
38 | Cc1oc(=O)oc1CN1CCN(c2cc3c(cc2F)c(=O)c(C(=O)O)c2n3C(C)S2)CC1 (stereo unspecified) [Prulifloxacin (NM441. AF 3013)] | 1.38 | 0.71 | 0.968 | 0.785 | 1.9 | 0.841
39 | CCc1c2c(nc3ccc(O)cc13)-c1cc3c(c(=O)n1C2)COC(=O)[C@]3(O)CC | 4.4 | 4.38 | 3.48 | 4.61 | 3.55 | 3.46
40 | CCOc1cc(N)c(Cl)cc1C(=O)NCC1CN(Cc2ccc(F)cc2)CCO1 (stereo unspecified) [Mosapride] | 1.2 | 0.542 | 0.858 | 1.33 | 0.651 | 1.09
41 | NC(=O)c1ccccc1O [Salicylamide] | 1.39 | 1.58 | 1.56 | 1.4 | 0.71 | 2.3
42 | CC(C)(O)[C@H]1CC[C@@](C)([C@H]2[C@@H](O)C[C@@]3(C)[C@@H]4C[C@H](O[C@@H]5O[C@H](CO)[C@@H](O)[C@H](O)[C@H]5O)[C@H]5C(C)(C)[C@@H](O[C@@H]6OC[C@@H](O)[C@H](O)[C@H]6O)CC[C@@]56C[C@@]46CC[C@]23C)O1 [Astragaloside A] | 4.07 | 3.46 | 3.2 | 2.61 | 2.19 | 3.11
43 | CC(C)N(CC[C@H](c1ccccc1)c1cc(CO)ccc1O)C(C)C | 1.1 | 0.675 | 0.538 | 0.842 | 1.02 | 1.05
44 | CCOC(=O)O[C@]1(C(=O)OCCl)CC[C@H]2[C@@H]3CCC4=CC(=O)C=C[C@]4(C)[C@H]3[C@@H](O)C[C@@]21C [Loteprednol etabonate] | 1.18 | 2.23 | 1.71 | 1.66 | 0.658 | 1.81
45 | COC(=O)[C@H]1[C@H]2C[C@@H]3c4[nH]c5cc(OC)ccc5c4CCN3C[C@H]2C[C@@H](OC(=O)c2cc(OC)c(OC)c(OC)c2)[C@@H]1OC [Reserpine] | 1.54 | 1.58 | 1.94 | 1.51 | 0.642 | 1.29
46 | CC(C)(C)NS(=O)(=O)c1cncc(-c2cc(F)c3nc(N)nn3c2)c1 | 0.676 | 0.836 | 1.2 | 1.61 | 0.94 | 1.09
